# Values joined by “and” are separate entries in the source; they are usually repeats but may differ in a detail not shown here. Equal entries are not always repeated. Hit rate of the full screen: of about 5,700 compounds, about 85 (1%) were called active. Rule as the data show it: active = p53-positive nuclei above about 36% (passing the limit was not always enough); inactive = the rest. For the sample, actives were picked, then their nearest neighbours and some compounds at random.
# How the values were obtained:
# [1] = nuclear p53 accumulation, HPV+ cells – imaging, p53-positive nuclei imaging, 24 h, 48 h (AID 1508601); details: 24/48 h
# [2] = target: Cellular tumor antigen p53 (Homo sapiens) (UniProt P04637); experiment: as above; details: 24/48 h, stronger effect = higher value
# [3] = measured here: cell number at 24 h, Library stock concentration: 3.33 mM
# [4] = measured here: cell number at 48 h, Library stock concentration: 3.33 mM
# [5] = Library stock concentration: 3.33 mM
# [6] = measured here: p53 positive nuclei at 24 h, Library stock concentration: 3.33 mM
# [7] = measured here: cell number at 24 h, concentration not given here
# [8] = measured here: cell number at 48 h, concentration not given here
# [9] = measured here: p53 positive nuclei at 24 h, concentration not given here
# [10] = measured here: cell number at 24 h, Library stock concentration: 80 uM
# [11] = measured here: cell number at 24 h, Library stock concentration: 400 uM
# [12] = measured here: cell number at 24 h, Library stock concentration: 2 mM
# [13] = measured here: cell number at 24 h, Library stock concentration: 10 mM
# [14] = measured here: cell number at 48 h, Library stock concentration: 80 uM
# [15] = measured here: cell number at 48 h, Library stock concentration: 400 uM
# [16] = measured here: cell number at 48 h, Library stock concentration: 2 mM
# [17] = measured here: cell number at 48 h, Library stock concentration: 10 mM
# [18] = Library stock concentration: 80 uM
# [19] = Library stock concentration: 400 uM
# [20] = Library stock concentration: 2 mM
# [21] = Library stock concentration: 10 mM
# [22] = measured here: p53 positive nuclei at 24 h, Library stock concentration: 80 uM
# [23] = measured here: p53 positive nuclei at 24 h, Library stock concentration: 400 uM
# [24] = measured here: p53 positive nuclei at 24 h, Library stock concentration: 2 mM
# [25] = measured here: p53 positive nuclei at 24 h, Library stock concentration: 10 mM
# Cellular tumor antigen p53 (Homo sapiens), sequence (P04637 whole entry, looked up): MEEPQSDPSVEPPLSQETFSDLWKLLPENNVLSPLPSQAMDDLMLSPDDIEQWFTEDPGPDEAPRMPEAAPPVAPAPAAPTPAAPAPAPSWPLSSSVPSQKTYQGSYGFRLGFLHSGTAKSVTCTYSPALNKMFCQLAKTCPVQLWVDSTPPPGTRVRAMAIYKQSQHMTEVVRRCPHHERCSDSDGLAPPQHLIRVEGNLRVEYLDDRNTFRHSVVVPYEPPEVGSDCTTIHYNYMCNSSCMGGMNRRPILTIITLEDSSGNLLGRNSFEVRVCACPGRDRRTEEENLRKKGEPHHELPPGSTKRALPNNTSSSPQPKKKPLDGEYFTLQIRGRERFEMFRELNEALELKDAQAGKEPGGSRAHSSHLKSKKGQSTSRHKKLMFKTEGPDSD
smiles,measurement,setting,value
CCC(CC)(NC(=O)C(C)C)C(=O)NC(CCCN=C(N)N)C(=O)NC1(C(=O)NC(c2ccc(F)cc2)c2ccc(F)cc2)CCCC1 (configuration not stated),"nuclei count, normalised",[1]; [3],107%
same,"nuclei count, normalised",[1]; [4],102%
same,"p53-positive nuclei, normalised",[2]; [5],-0.0557% (inactive)
same,"p53-positive nuclei, normalised",[2]; [6],-0.115%
c1ccc(-c2nc3c(cnn3C3CCCCC3)[nH]2)c(Cn2cccn2)c1,"nuclei count, normalised",[1]; [7],106%
same,"nuclei count, normalised",[1]; [8],110%
same,"p53-positive nuclei, normalised",[2]; concentration not given here,-0.0852% (inactive)
same,"p53-positive nuclei, normalised",[2]; [9],0.144%
CN(C)c1ccc(C(=O)NCCCCCCC(=O)NO)cc1,"nuclei count, normalised",[1]; [3],54.1%
same,"nuclei count, normalised",[1]; [7],116%
same,"nuclei count, normalised",[1]; [4],44.8%
same,"nuclei count, normalised",[1]; [8],100%
same,"p53-positive nuclei, normalised",[2]; [5],25% (inactive)
same,"p53-positive nuclei, normalised",[2]; concentration not given here,0.296% (inactive)
same,"p53-positive nuclei, normalised",[2]; [6],45%
same,"p53-positive nuclei, normalised",[2]; [9],0.159%
CC(C=CC(=O)NO)=CC(C)C(=O)c1ccc(N(C)C)cc1 (configuration not stated),"nuclei count, normalised",[1]; [3],35.3%
same,"nuclei count, normalised",[1]; [4],21.2%
same,"p53-positive nuclei, normalised",[2]; [5],88.9% (active)
same,"p53-positive nuclei, normalised",[2]; [6],74.9%
CN(C)c1ccc(C(=O)NCCCCCC(=O)NO)cc1,"nuclei count, normalised",[1]; [7],110%
same,"nuclei count, normalised",[1]; [8],106%
same,"p53-positive nuclei, normalised",[2]; concentration not given here,0.149% (inactive)
same,"p53-positive nuclei, normalised",[2]; [9],0.257%
CC(/C=C/C(=O)NO)=C\[C@@H](C)C(=O)c1ccc(N(C)C)cc1,"nuclei count, normalised",[1]; [7],53.4%
same,"nuclei count, normalised",[1]; [8],27.6%
same,"p53-positive nuclei, normalised",[2]; concentration not given here,55.3% (active)
same,"p53-positive nuclei, normalised",[2]; [9],61.3%
COC(=O)c1c(NC(=O)CC2SC(=N)NC2=O)sc(C)c1C (configuration not stated),"nuclei count, normalised",[1]; [10],98.4%
same,"nuclei count, normalised",[1]; [11],104%
same,"nuclei count, normalised",[1]; [12],101%
same,"nuclei count, normalised",[1]; [13],101%
same,"nuclei count, normalised",[1]; [14],108%
same,"nuclei count, normalised",[1]; [15],108%
same,"nuclei count, normalised",[1]; [16],106%
same,"nuclei count, normalised",[1]; [17],99.8%
same,"p53-positive nuclei, normalised",[2]; [18],-0.137% (inactive)
same,"p53-positive nuclei, normalised",[2]; [19],-0.126% (inactive)
same,"p53-positive nuclei, normalised",[2]; [20],-0.195% (inactive)
same,"p53-positive nuclei, normalised",[2]; [21],-0.114% (inactive)
same,"p53-positive nuclei, normalised",[2]; [22],-0.000422%
same,"p53-positive nuclei, normalised",[2]; [23],-0.116%
same,"p53-positive nuclei, normalised",[2]; [24],-0.00728%
same,"p53-positive nuclei, normalised",[2]; [25],-0.004%
C[C@]1(C(=O)Nc2ccc(F)nc2)CCCN1c1nc(Nc2cc(C3CC3)[nH]n2)c2cccn2n1,"nuclei count, normalised",[1]; [3],46.1%
same,"nuclei count, normalised",[1]; [4],30.3%
same,"p53-positive nuclei, normalised",[2]; [5],-0.488% (inactive)
same,"p53-positive nuclei, normalised",[2]; [6],-0.0691%
CNC(=O)c1nn(C)c2c1C(C)(C)Cc1cnc(Nc3ccc(N4CCN(C)CC4)cc3)nc1-2,"nuclei count, normalised",[1]; [3],62.7%
same,"nuclei count, normalised",[1]; [4],44%
same,"p53-positive nuclei, normalised",[2]; [5],0.155% (inactive)
same,"p53-positive nuclei, normalised",[2]; [6],0.144%
CN1CCN(c2ccc(Nc3c4ccccc4nc4ccccc34)cc2)CC1,"nuclei count, normalised","[1]; measured here: cell number at 24 h, Library stock concentration: 46 uM",95.9%
same,"nuclei count, normalised",[1]; [10],110%
same,"nuclei count, normalised","[1]; measured here: cell number at 24 h, Library stock concentration: 278 uM",90.1%
same,"nuclei count, normalised",[1]; [11],95.8%
same,"nuclei count, normalised","[1]; measured here: cell number at 24 h, Library stock concentration: 1.67 mM",79.3%
same,"nuclei count, normalised",[1]; [12],52.3%
same,"nuclei count, normalised",[1]; [13],32.6% and 36.6%
same,"nuclei count, normalised","[1]; measured here: cell number at 48 h, Library stock concentration: 46 uM",96.2%
same,"nuclei count, normalised",[1]; [14],109%
same,"nuclei count, normalised","[1]; measured here: cell number at 48 h, Library stock concentration: 278 uM",93.5%
same,"nuclei count, normalised",[1]; [15],103%
same,"nuclei count, normalised","[1]; measured here: cell number at 48 h, Library stock concentration: 1.67 mM",81%
same,"nuclei count, normalised",[1]; [16],48.7%
same,"nuclei count, normalised",[1]; [17],18.8% and 22%
same,"p53-positive nuclei, normalised",[2]; Library stock concentration: 46 uM,-0.136% (inactive)
same,"p53-positive nuclei, normalised",[2]; [18],-0.131% (inactive)
same,"p53-positive nuclei, normalised",[2]; Library stock concentration: 278 uM,-0.255% (inactive)
same,"p53-positive nuclei, normalised",[2]; [19],-0.231% (inactive)
same,"p53-positive nuclei, normalised",[2]; Library stock concentration: 1.67 mM,-0.00204% (inactive)
same,"p53-positive nuclei, normalised",[2]; [20],5.16% (inactive)
same,"p53-positive nuclei, normalised",[2]; [21],53.2% (active) and 55.4% (active)
same,"p53-positive nuclei, normalised","[2]; measured here: p53 positive nuclei at 24 h, Library stock concentration: 46 uM",-0.145%
same,"p53-positive nuclei, normalised",[2]; [22],-0.0662%
same,"p53-positive nuclei, normalised","[2]; measured here: p53 positive nuclei at 24 h, Library stock concentration: 278 uM",-0.137%
same,"p53-positive nuclei, normalised",[2]; [23],-0.059%
same,"p53-positive nuclei, normalised","[2]; measured here: p53 positive nuclei at 24 h, Library stock concentration: 1.67 mM",0.126%
same,"p53-positive nuclei, normalised",[2]; [24],13.1%
same,"p53-positive nuclei, normalised",[2]; [25],88.3% and 79.2%
C=CC(=O)Nc1cccc(Oc2nc(Nc3ccc(N4CCN(C)CC4)cc3)ncc2Cl)c1,"nuclei count, normalised",[1]; [3],64.1%
same,"nuclei count, normalised",[1]; [4],64.3%
same,"p53-positive nuclei, normalised",[2]; [5],-0.197% (inactive)
same,"p53-positive nuclei, normalised",[2]; [6],-0.375%
O=C1CN(c2ncnc3sccc23)CCN1Cc1ccc(F)cc1,"nuclei count, normalised",[1]; [7],108%
same,"nuclei count, normalised",[1]; [8],111%
same,"p53-positive nuclei, normalised",[2]; concentration not given here,-0.087% (inactive)
same,"p53-positive nuclei, normalised",[2]; [9],-0.23%
CC=CCC(C)C(O)C1C(=O)NC(CC)C(=O)N(C)CC(=O)N(C)C(CC(C)C)C(=O)NC(C(C)C)C(=O)N(C)C(CC(C)C)C(=O)NC(C)C(=O)NC(C)C(=O)N(C)C(CC(C)C)C(=O)N(C)C(CC(C)C)C(=O)N(C)C(C(C)C)C(=O)N1C (configuration not stated),"nuclei count, normalised",[1]; [3],114% and 120%
same,"nuclei count, normalised",[1]; [4],120% and 121%
same,"p53-positive nuclei, normalised",[2]; [5],-0.306% (inactive) and -0.666% (inactive)
same,"p53-positive nuclei, normalised",[2]; [6],-0.452% and -0.338%

# Source: PubChem BioAssay AID1508601 (ICCB-Longwood Screening Facility, Harvard Medical School, 2020)
